The full ranking holds about 16,000 sequences; the median of “e-score” is about -0.044, and the highest 2% start at about 0.38. The list comes from a sample in which the highest values are over-represented; it also holds similar and randomly drawn sequences.

The test deals with T1, GST-NbGlk1(82-244) (Nicotiana benthamiana).
T1 chain: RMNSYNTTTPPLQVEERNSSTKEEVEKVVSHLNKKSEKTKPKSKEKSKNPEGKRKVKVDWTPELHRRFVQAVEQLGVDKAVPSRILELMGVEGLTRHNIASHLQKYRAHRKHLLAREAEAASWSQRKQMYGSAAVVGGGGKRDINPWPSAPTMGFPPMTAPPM
In words: protein-binding microarray; NbGlk1 is a Golden2-like transcription factor of Nicotiana benthamiana; high values mean tight binding. The conditions noted are these: protein: recombinant; tags: GST (pTH6838); dsDNA, one strand shown.
Regarding ATTACTAG, the binding signal was found to be 0.207 ± 0.0664 E-score.
Under AGAATCGA stands 0.342 ± 0.0111 E-score; under ATTTCGTC, 0.303 ± 0.0104 E-score; under AGGGTAAT, 0.262 ± 0.0657 E-score.
Under AATCATAG stands 0.246 ± 0.0935 E-score; under AGATACTG, 0.33 ± 0.00398 E-score; under ATCCTCGA, 0.224 ± 0.0852 E-score.
Under AAATCGTT stands 0.248 ± 0.085 E-score; under AATCTGCT, 0.37 ± 0.0413 E-score.
As to AGGTAATC, the binding signal stood at 0.416 ± 0.00105 E-score.
On to ATTCCCAA, for which the binding signal turned out to be 0.344 ± 0.0159 E-score.
Under ATTGCACC stands 0.222 ± 0.00533 E-score; under AACTAGAT, 0.208 ± 0.0834 E-score.
Under AATTTCGG stands 0.245 ± 0.0953 E-score; under ATCGTGCG, 0.234 ± 0.00703 E-score.
As for AATATCAC, the binding signal was 0.34 ± 0.00742 E-score.
Under AAAAATAT stands 0.3 ± 0.0471 E-score; under AGATATAT, 0.316 ± 0.0185 E-score.
Under ATTTGCAA stands 0.304 ± 0.00257 E-score.
Under AAATATCA stands 0.367 ± 0.0296 E-score.
As to AATACGAA, the binding signal stood at 0.205 ± 0.0658 E-score.
In the case of ATCTTTTA, the binding signal amounted to 0.259 ± 0.0767 E-score.
Under AGATCCGC stands 0.34 ± 0.0528 E-score; under AGATTACC, 0.459 ± 0.0174 E-score; under ACGATCTA, 0.252 ± 0.0264 E-score.
Under AAATCTCG stands 0.4626 ± 0.00233 E-score; under AATCAAGC, 0.22 ± 0.0411 E-score; under AAATCTTC, 0.446 ± 0.0208 E-score.
As for AGATCACG, the binding signal was 0.26 ± 0.003 E-score.
Regarding AAAAATCC, the binding signal is 0.437 ± 0.00502 E-score.
Under AATCAAAG stands 0.221 ± 0.0254 E-score; under ATCTCTAG, 0.294 ± 0.0244 E-score.
In the case of AGATTCTG, the binding signal stood at 0.4694 ± 0.00442 E-score.
ATTTCTCC: the binding signal was found to be 0.242 ± 0.0333 E-score.
Under ACATAATC stands 0.327 ± 0.0217 E-score; under ACGATACG, 0.207 ± 0.012 E-score; under AAATTTCA, 0.229 ± 0.0474 E-score.
As to ATAGATTC, the binding signal was determined as 0.437 ± 0.0195 E-score.
Under ATATTTCG stands 0.347 ± 0.00521 E-score.
As for ACGCGAAT, the binding signal came to 0.244 ± 0.0302 E-score.
Under ATCGCCAC stands 0.22 ± 0.062 E-score.
Under ATCTCGGA stands 0.36 ± 0.00407 E-score; under ATCTTGGG, 0.216 ± 0.0663 E-score.
Consider CAAAATCA, for which the binding signal worked out at 0.314 ± 0.00439 E-score.
Under ATCCGGTA stands 0.286 ± 0.0898 E-score.
Under ATTATTAA stands 0.205 ± 0.0755 E-score.
For the sequence CAAATCAC, the binding signal was found to be 0.272 ± 0.0674 E-score.
Under ATTTTGCG stands 0.293 ± 0.0239 E-score; under AAATCAAG, 0.318 ± 0.0251 E-score.
Under AGAATCAT stands 0.359 ± 0.0327 E-score.
Under AGGATATC stands 0.469 ± 0.00696 E-score; under ATTGCGGA, 0.359 ± 0.0313 E-score; under ATTCACAA, 0.218 ± 0.0225 E-score.
Consider ACGCAATC, for which the binding signal amounted to 0.4798 ± 0.00123 E-score.
Under ATTACACG stands 0.268 ± 0.0173 E-score; under ATCTGGAG, 0.225 ± 0.0674 E-score.
Under ATATTGCA stands 0.225 ± 0.111 E-score; under ATTTCCTA, 0.358 ± 0.0333 E-score.
Under ATCCGGTG stands 0.295 ± 0.0985 E-score; under ACAGTATC, 0.304 ± 0.0326 E-score; under ATAATCCA, 0.354 ± 0.0347 E-score.
With ATCCCGCA, the binding signal came out at 0.289 ± 0.00853 E-score.
Under AATACGTG stands 0.216 ± 0.0545 E-score; under AAATCTGG, 0.466 ± 0.00695 E-score; under ATCCTTTG, 0.201 ± 0.0717 E-score.
With ATGCGTAA, the binding signal was 0.21 ± 0.0884 E-score.
Under ACGCGTAT stands 0.211 ± 0.0436 E-score.
For ATCCACTA, the binding signal was 0.247 ± 0.0967 E-score.
Under AATAGATT stands 0.406 ± 0.0231 E-score; under ATCACATA, 0.212 ± 0.0312 E-score; under AATCATAC, 0.263 ± 0.039 E-score.
Under AATCCCCA stands 0.346 ± 0.00463 E-score.
Take AAATCTAG: the binding signal came out at 0.452 ± 0.0158 E-score.
Under AGATTATC stands 0.398 ± 0.0119 E-score.
Under ATCTCGAC stands 0.34 ± 0.0977 E-score; under AGATCTAT, 0.337 ± 0.0129 E-score.
Under AATCGAAC stands 0.213 ± 0.0388 E-score; under AATTTTAG, 0.222 ± 0.0121 E-score; under ATCTCTCG, 0.231 ± 0.0608 E-score.
In the case of AATATATC, the binding signal turned out to be 0.311 ± 0.00568 E-score.
Under CAGAAATC stands 0.405 ± 0.0372 E-score; under ATATCGGC, 0.354 ± 0.0162 E-score.
Under ATTGCGTG stands 0.388 ± 0.00526 E-score; under AAATATTC, 0.306 ± 0.0275 E-score; under AATTCTGC, 0.204 ± 0.0116 E-score.
Under AAATTATA stands 0.256 ± 0.00661 E-score.

Source of the values: publication PMC5836133, “The intracellular immune receptor Rx1 regulates the DNA-binding activity of a Golden2-like transcription factor”.
